Here are results for seven compounds from PubChem BioAssay (NCATS).

Records with an inconclusive call do not appear. Calls of active or inactive are those of the source. Unless noted, calls come from the whole dose curve; as a rule, active = well fitted curve in the direction sought with a large enough effect; inconclusive = small, poorly fitted or top-dose-only effect, or another doubt; inactive = no such curve, though single readings can be large; an effect the other way counts as inactive or inconclusive.

In assay [1] the target is Thioredoxin reductase 1, cytoplasmic (Rattus norvegicus) (UniProt O89049). Nature of the assay: qHTS Assay for Inhibitors of Mammalian Selenoprotein Thioredoxin Reductase 1 (TrxR1) (AID 488773).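 Note: drop in NADPH fluorescence over an 8 min run after selenite addition; series mostly up to about 57 µM; % is set by controls: 0 for no effect and ±100 for the full control effect; nearly all actives have a fitted effect of over 40% in size.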 Particulars: Potency: inhibition. In outline:
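Steps: enzyme (90 nM) plus NADPH (400 uM final), 5 min at ~22 deg C; compound added, 15 min; selenite (400 uM final) added; fluorescence followed for 8 min. Concentration-response curves derived from the normalized delta values.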
For orientation: In qHTS, concentration-response curves come from the screen itself.

The target in assay [2] is Flap endonuclease 1 (Homo sapiens) (UniProt P39748). Nature of the assay: qHTS Validation Assay for the Inhibitors of Human Flap endonuclease 1 (FEN1) (AID 488816). Note: % is set by controls: 0 for no effect and ±100 for the full control effect. The essentials: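 Human FEN1 (10 nM) preincubated 15 min at room temperature with compounds, then flap DNA substrate added at 50 nM final. Fluorescence read at 0 and 15 min; concentration-response fitted with four-parameter Hill equation.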
Flap endonuclease 1 (Homo sapiens), sequence (P39748 whole entry, looked up): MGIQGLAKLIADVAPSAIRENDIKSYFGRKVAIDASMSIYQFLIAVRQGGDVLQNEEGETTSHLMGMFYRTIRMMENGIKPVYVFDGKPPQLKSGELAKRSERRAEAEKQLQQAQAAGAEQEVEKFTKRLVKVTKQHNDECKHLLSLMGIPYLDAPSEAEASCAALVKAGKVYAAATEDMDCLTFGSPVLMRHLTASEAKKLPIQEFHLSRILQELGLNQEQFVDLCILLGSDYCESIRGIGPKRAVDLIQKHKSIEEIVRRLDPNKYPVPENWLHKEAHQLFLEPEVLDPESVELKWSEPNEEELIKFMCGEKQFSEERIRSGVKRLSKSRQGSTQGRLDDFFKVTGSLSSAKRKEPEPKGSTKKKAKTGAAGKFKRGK

The target of assay [3] is M-phase phosphoprotein 8 (Homo sapiens) (UniProt Q99549). Nature of the assay: qHTS Validation Assay for Inhibitors for MPP8 Chromodomain Interactions with Methylated Histone Tails (AID 488949). Note: nearly all actives have a fitted effect of over 55% in size. Note: potency is the fitted concentration of half-maximal effect. In outline: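 Disruption of the preformed MPP8–trimethyl-H3K9 peptide complex (both 50 nM, 30 min, RT) is measured after 30 min compound exposure, using AlphaScreen proximity beads; aurintricarboxylic acid titration serves as plate control.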

Assay [4] concerns the target Chromobox protein homolog 1 (Homo sapiens) (UniProt P83916). Nature of the assay: qHTS Validation Assay for Inhibitors of HP1-beta Chromodomain Interactions with Methylated Histone Tails (AID 488953). Note: nearly all actives have a fitted effect of over 50% in size. Note: potency is the fitted concentration of half-maximal effect. The essentials:
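HP1-beta (50 nM) preformed 30 min with biotinylated H3(1-18)K9me3 peptide (50 nM) in PBS pH 7.4, 0.01% Tween-20. Compounds added for 30 min at room temperature. Complex disruption read by AlphaScreen with streptavidin donor/nickel chelate acceptor beads (10 ug/mL each).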

Assay [5] has as its target Methanococcus maripaludis chaperonin (MmCpn) (UniProt Q6LX38). Nature of the assay: High-Throughput Screening for Modulators of Cytosolic Chaperonin Activity: MmCpn Primary Screen (AID 488978).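 Note: 50 nM MmCpn enzyme hydrolysing 30 µM ATP at 37 °C; 0% is about no effect.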 The essentials: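 Measures ATPase turnover of the M. maripaludis chaperonin (50 nM final) against 30 uM ATP over 10 min at 37C, with compound added 5 min beforehand at room temperature. ADP is quantified by HTRF immunodetection.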

Assay [6] addresses Transient receptor potential cation channel subfamily V member 1 (Homo sapiens) (UniProt Q8NER1). Nature of the assay: HTS Assay for Compounds that Act as Enhancers of the Vanilloid Receptor 1 (AID 488979). Note: 0% is about no effect. The essentials:
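TRPV1 cells loaded with Fluo-8 calcium dye; compound added and Ca2+ signal (ex 480/em 520 nm) followed 3 min, then capsaicin at EC20 added and read 2 more min to detect enhancement.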

Assay [7] concerns the target Thyrotropin receptor (Homo sapiens) (UniProt P16473). Nature of the assay: qHTS Assay for Antagonists of the Thyroid Stimulating Hormone Receptor (AID 488980). Note: series mostly up to about 58 µM; 0% is about no effect. In outline:
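Cells expressing human TSHR (HEK293) are dispensed in HBSS/HEPES containing 70 uM RO 20-1724, compound is added, then TSH at EC80 (4 nM final). Antibody in lysis buffer follows, 30 minutes at room temperature before HTRF detection.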

In assay [8] the target is D(1A) dopamine receptor (Homo sapiens) (UniProt P21728). The experiment in a line: HTS Assay for Allosteric Agonists of the Human D1 Dopamine Receptor: Primary Screen for Agonists (AID 488981). Note: 0% is about no effect. The essentials:
(§1)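 Tetracycline-induced HEK293 Trex D1 cells with forced coupling to calcium, loaded with no-wash calcium dye; kinetic fluorescence read 180 s after compound addition for agonism, then a further 180 s after an EC20 dopamine challenge for potentiation.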

For assay [9] the target is unchanged. The experiment in a line: HTS Assay for Allosteric Agonists of the Human D1 Dopamine Receptor: Primary Screen for Potentiators (AID 488982). Note: 0% is about no effect. The essentials:
as §1

The target in assay [10] is Thyrotropin-releasing hormone receptor (Homo sapiens) (UniProt P34981). The experiment in a line: qHTS for Small Molecule Agonists and Allosteric Enhancers of Human TRH Receptor: Validation Screen for Agonists (AID 493127;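 active = calcium activation more than 3 SD above the typical response in the agonist read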; note: 0% is about no effect). Particulars: TRH receptor agonist cell assay; at 2 µM; stronger effect = higher value. The essentials:
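TRHR cells loaded with fluo-8 calcium dye; FDSS kinetic fluorescence (Ex 480/Em 530) read at 1 s/cycle after 23 nL compound addition. Agonist-mode calcium response recorded before the 10 nM TRH (EC20) addition.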

Assay [11] in a line: Nrf2 qHTS screen for inhibitors: Validation (AID 493153; active = well fitted inhibition curve with a large enough effect in the main read-out, with a control signal flat, not every such curve was filed as active). Particulars: Potency: luciferase luminescence; viability change: measured here: cytotoxicity max response. In outline: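 A549 cells carrying ARE-firefly luciferase reporter, 5000 cells/well in 5% FBS OPTI-MEM, treated with compound over a concentration series for 18-24 h at 37 C. Luciferase luminescence gave Nrf2 activity; CellTiter-Fluor fluorescence gave viability.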

Assay [12] in a line: qHTS for Inhibitors of Cell Surface uPA Generation: Validation Assay (AID 493164). Note: 0% is about no effect. In outline:
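RAW 264.7 cells (4000/well) were plated overnight, then exposed for 18 h at 37 C, 5% CO2 to compounds in a 7-point 1:5 titration (2.45 nM–38.3 uM final). Intracellular ATP was read by ATP-Lite luminescence.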

Assay [13] deals with Galactokinase (Homo sapiens) (UniProt P51570). The experiment in a line: qHTS Validation Assay for Inhibitors of Human Galactokinase (GALK) (AID 493189). Note: 0% is about no effect. The essentials: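 Compounds were pin-transferred into ATP buffer, then GALK-galactose mix was added (final 5 nM enzyme, 100 uM galactose, 35 uM ATP). After 1 h at room temperature, remaining ATP was measured luminescently.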
Galactokinase (Homo sapiens), sequence (P51570 whole entry, looked up): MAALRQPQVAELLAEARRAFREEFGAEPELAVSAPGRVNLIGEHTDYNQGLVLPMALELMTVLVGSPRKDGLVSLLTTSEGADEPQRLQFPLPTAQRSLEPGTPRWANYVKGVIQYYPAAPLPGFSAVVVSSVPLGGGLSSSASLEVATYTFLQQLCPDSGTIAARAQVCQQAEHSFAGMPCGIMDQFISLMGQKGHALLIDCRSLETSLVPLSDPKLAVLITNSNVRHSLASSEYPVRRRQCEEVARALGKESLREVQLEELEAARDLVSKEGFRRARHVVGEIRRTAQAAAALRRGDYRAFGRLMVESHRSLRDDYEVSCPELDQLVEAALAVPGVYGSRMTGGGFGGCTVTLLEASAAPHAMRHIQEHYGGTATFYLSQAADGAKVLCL

A short description of assay [14]: Validation screen for small molecules that induce DNA re-replication in SW480 colon adenocarcinoma cells (AID 504364). Note: 0% is about no effect. The essentials: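 SW480 cells (250/well) exposed 48 h at 37 C, 5% CO2, then Hoechst-stained 40 min. Nuclear DNA content imaged by fluorescence scanning (405 nm excitation, 500-530 nm emission); re-replication scored as increased nuclei with elevated intensity.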

Assay [15] has as its target Peptidyl-prolyl cis-trans isomerase NIMA-interacting 1 (Homo sapiens) (UniProt Q13526). The experiment in a line: qHTS Validation Assay to Find Inhibitors of Pin1 (AID 504536; active = well fitted inhibition curve with a large enough effect in the polarisation, with a control signal flat, not every such curve was filed as active; the % refers to the polarisation;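 note: 0% = full Pin1 enzyme wells and -100% = no-enzyme wells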). The essentials: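 Fluorescence polarization competition: compounds (titration) displace HiFluor-488-labeled Pin1-1b peptide from Pin1 (0.3 uM final) in pH 7.5 HEPES buffer with DTT, 10 min at room temperature; %Activity normalized to no-enzyme wells, curves fitted.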

Assay [16] has as its target Phosphoglycerate kinase, glycosomal (Trypanosoma brucei brucei) (UniProt P07378). Nature of the assay: qHTS Validation Assay to Find Inhibitors of Phosphoglycerate Kinase (AID 504547).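 Note: control wells lack PGK and mark full inhibition.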 The essentials:
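PGK activity was coupled to GAPDH (100nM final), which generates the unstable substrate 1,3-bisphosphoglycerate in-well. Reactions ran 60 minutes at room temperature in 100mM TEA pH 7.6, 5mM MgCl2, 0.01% Tween-20, then Kinase-Glo Plus luminescence was read.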

For assay [17], the target named is ATP-dependent 6-phosphofructokinase (Trypanosoma brucei brucei) (UniProt O15648). The experiment in a line: qHTS Assay to Find Inhibitors of T. brucei phosphofructokinase: hit validation (AID 492961). Note: series mostly up to about 51 µM; % is set by controls: 0 for no effect and ±100 for the full control effect. In outline:
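Luminescence from ADP-Glo reports ADP generated as T. brucei PFK (1.25 nM) phosphorylates 0.5 mM fructose-6-phosphate using 0.1 mM ATP. Reactions ran 45 min at room temperature, pH 8.0.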

The target of assay [18] is D(1A) dopamine receptor (Homo sapiens) (UniProt P21728). The experiment in a line: HTS Assay for Allosteric Agonists of the Human D1 Dopamine Receptor: Primary Screen for Antagonists (AID 488983).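 Note: calcium flux response to an EC80 dopamine challenge measured with no-wash dye; % is set by controls: 0 for no effect and ±100 for the full control effect; nearly all actives have a fitted effect of over 65% in size.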 The essentials: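 Tetracycline-induced HEK293 T-REx D1 line, force-coupled to calcium flux, read with no-wash calcium dye. Compound added after 10 s baseline, read 180 s for agonism, then EC80 dopamine added and read a further 180 s.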
D(1A) dopamine receptor (Homo sapiens), sequence (P21728 whole entry, looked up): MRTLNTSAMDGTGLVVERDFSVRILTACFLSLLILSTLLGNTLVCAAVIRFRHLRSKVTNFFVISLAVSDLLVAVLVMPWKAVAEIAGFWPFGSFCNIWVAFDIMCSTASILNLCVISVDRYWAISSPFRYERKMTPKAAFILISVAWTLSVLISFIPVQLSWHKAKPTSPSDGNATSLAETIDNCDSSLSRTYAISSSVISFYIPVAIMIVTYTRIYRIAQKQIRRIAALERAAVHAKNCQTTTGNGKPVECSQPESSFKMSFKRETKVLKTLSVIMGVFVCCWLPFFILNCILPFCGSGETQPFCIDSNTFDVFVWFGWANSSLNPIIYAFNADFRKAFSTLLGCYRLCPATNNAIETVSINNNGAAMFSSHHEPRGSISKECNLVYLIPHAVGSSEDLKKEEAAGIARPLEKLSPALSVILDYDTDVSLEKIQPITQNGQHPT

The target in assay [19] is ATPase family AAA domain-containing protein 5 (Homo sapiens) (UniProt Q96QE3). The experiment in a line: Validation screen for small molecules that inhibit ELG1-dependent DNA repair in human embryonic kidney (HEK293T) cells expressing luciferase-tagged ELG1 (AID 493107).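 Note: cells co-treated with the DNA-damaging agent 5-fluorouridine alongside compound; series mostly up to about 46 µM; % is set by controls: 0 for no effect and ±100 for the full control effect; inhibitors lower the ELG1-luciferase luminescence signal; nearly all actives have a fitted effect of over 70% in size.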 In outline:
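HEK293T cells expressing luciferase-tagged ELG1, 2,000 per well, treated with 5-fluorouridine plus compound for 16 h at 37 C. ONE-Glo luminescence after 30 min at room temperature reports ELG1 reporter level.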

Methanococcus maripaludis chaperonin (MmCpn), sequence (Q6LX38 1-543): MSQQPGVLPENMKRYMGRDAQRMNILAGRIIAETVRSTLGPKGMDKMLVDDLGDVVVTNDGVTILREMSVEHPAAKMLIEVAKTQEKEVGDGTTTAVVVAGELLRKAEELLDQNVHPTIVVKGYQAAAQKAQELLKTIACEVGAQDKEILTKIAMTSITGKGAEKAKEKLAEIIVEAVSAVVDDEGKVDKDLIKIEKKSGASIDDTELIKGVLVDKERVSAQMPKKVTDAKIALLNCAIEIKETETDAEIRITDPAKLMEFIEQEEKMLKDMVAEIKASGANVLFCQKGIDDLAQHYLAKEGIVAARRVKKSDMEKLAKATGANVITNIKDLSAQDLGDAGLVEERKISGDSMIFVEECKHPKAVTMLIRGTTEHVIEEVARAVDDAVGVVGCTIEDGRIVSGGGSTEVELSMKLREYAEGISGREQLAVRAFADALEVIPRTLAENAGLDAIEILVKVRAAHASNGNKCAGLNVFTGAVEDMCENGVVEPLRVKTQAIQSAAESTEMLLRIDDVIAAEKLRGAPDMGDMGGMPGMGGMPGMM
Peptidyl-prolyl cis-trans isomerase NIMA-interacting 1 (Homo sapiens), sequence (Q13526 whole entry, looked up): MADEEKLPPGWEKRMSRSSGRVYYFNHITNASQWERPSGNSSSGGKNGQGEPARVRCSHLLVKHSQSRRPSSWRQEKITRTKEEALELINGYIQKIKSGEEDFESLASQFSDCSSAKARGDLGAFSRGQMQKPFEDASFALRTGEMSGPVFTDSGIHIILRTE
Chromobox protein homolog 1 (Homo sapiens), sequence (P83916 whole entry, looked up): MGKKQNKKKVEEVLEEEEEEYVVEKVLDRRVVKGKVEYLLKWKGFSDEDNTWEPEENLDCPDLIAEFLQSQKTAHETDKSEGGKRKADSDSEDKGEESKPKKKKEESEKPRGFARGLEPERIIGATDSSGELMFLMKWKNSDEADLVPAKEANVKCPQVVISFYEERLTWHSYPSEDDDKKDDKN
ATPase family AAA domain-containing protein 5 (Homo sapiens), sequence (Q96QE3 whole entry, looked up, the tested form may be a part): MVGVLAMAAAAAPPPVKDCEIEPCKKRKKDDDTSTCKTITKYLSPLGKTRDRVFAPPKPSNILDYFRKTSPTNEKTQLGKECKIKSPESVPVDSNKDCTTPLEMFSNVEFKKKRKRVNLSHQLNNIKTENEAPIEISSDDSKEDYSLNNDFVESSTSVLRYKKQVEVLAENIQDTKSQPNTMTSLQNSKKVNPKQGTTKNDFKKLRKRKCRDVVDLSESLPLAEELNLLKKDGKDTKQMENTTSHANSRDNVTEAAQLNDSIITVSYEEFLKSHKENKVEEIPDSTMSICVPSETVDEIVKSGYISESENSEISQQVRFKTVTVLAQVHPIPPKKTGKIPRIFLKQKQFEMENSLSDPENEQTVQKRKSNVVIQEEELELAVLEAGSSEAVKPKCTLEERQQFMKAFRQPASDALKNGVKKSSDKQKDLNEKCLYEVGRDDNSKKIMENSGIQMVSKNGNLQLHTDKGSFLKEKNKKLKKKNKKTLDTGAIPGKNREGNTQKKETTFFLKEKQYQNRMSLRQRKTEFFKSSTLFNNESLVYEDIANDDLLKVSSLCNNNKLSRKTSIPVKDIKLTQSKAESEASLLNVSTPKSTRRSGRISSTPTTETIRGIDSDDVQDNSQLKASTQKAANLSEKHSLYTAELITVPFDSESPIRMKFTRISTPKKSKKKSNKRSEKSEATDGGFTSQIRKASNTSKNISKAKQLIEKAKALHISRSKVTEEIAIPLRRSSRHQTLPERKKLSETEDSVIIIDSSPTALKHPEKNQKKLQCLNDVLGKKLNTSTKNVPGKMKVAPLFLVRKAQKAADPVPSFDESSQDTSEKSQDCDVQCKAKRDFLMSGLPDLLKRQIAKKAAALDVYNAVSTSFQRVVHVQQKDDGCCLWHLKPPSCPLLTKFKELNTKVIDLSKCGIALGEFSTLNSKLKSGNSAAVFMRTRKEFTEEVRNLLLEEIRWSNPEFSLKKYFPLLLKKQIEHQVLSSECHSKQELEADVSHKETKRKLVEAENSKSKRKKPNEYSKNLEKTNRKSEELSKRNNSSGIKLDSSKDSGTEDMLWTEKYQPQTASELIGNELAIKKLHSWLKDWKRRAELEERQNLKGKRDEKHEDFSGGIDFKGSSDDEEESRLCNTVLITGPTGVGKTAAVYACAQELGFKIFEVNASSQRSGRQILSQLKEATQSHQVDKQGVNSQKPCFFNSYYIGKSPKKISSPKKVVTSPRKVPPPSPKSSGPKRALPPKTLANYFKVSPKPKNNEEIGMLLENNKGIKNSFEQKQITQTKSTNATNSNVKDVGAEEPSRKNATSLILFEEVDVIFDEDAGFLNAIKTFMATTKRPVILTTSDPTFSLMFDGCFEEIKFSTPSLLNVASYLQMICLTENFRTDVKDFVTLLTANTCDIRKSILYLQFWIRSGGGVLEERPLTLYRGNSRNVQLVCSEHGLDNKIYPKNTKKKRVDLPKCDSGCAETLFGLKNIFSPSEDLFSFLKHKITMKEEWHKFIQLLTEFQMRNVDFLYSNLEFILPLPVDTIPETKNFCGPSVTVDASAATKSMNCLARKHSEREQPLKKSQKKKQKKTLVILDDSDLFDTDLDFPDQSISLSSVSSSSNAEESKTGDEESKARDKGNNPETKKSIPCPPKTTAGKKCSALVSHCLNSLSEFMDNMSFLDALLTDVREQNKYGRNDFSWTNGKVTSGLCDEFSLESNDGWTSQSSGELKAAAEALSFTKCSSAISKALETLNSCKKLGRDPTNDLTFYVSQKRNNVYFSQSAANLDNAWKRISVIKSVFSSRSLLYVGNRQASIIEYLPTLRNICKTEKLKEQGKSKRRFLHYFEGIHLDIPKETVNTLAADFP
Thyrotropin-releasing hormone receptor (Homo sapiens), sequence (P34981 whole entry, looked up): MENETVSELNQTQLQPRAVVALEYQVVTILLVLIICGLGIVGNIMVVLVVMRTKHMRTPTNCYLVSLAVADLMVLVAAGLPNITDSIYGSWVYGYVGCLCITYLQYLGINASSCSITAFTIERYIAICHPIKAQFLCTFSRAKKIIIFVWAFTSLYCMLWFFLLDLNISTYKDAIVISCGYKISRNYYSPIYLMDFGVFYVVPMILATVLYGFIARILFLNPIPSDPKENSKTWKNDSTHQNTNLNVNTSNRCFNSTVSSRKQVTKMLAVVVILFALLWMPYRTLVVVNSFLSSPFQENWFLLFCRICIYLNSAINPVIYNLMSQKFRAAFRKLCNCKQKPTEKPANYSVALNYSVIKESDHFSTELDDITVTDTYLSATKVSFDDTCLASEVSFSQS
Phosphoglycerate kinase, glycosomal (Trypanosoma brucei brucei), sequence (P07378 whole entry, looked up): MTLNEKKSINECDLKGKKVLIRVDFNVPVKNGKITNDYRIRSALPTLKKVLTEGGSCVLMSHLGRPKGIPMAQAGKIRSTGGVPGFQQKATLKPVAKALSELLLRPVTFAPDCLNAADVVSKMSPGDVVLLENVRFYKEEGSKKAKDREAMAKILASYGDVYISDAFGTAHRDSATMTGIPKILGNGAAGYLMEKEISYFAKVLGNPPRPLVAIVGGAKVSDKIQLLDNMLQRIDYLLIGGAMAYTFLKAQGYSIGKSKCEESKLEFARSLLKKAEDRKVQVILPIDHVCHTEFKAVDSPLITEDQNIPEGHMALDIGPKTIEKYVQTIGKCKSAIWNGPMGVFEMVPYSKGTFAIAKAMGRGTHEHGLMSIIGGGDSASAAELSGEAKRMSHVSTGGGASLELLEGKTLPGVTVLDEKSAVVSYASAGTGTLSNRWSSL

Take `CCN1CCCC1CNC(=O)c1cc(S(N)(=O)=O)ccc1OC` (stereo not given): the Potency result in [1], in assay [2], in [3], in assay [4], in assay [11] and in [16] was “inactive” in each case. In addition, the outcome in [5], in [6], in assay [7], in assay [8], in assay [9] and in [12] was inactive. Moreover, the call in assay [13], in [14] and in [15] was inactive. The activation in assay [10] was 0.25% (inactive). The viability change in assay [11] worked out at 7.94%.
For the compound `CCn1cc(C(=O)O)c(=O)c2cc(F)c(N3CCNCC3)cc21`, the Potency entry in assay [17] is “inactive”.
As to `COc1cc2ncnc(Nc3cccc(Cl)c3)c2cc1OC`, the Potency entry in [1], in [2], in assay [3], in assay [4] and in assay [16] was “inactive” each time. The result in [5], in assay [6], in assay [7], in [8], in [9] and in assay [18] was inactive. In addition, the compound was classed as inactive in assay [12], in assay [13], in [14] and in assay [15]. In assay [10], the activation is -6.5% (inactive).
With `COc1cc([C@@H]2c3cc4c(cc3[C@H](O)[C@H]3COC(=O)[C@H]23)OCO4)cc(OC)c1OC`, the Potency result in [17] was “inactive”.
As for `Nc1nc(N)c2nc(CNc3ccc(C(=O)NC(CCC(=O)O)C(=O)O)cc3)cnc2n1` (stereo not given), the Potency entry in assay [1], in [2] and in assay [19] was “inactive” throughout. The compound was called inactive in assay [5], in assay [6], in assay [7], in [8], in [9] and in assay [18]. Also, the compound was classed as inactive in assay [12], in assay [13] and in assay [14]. For the same compound, the activation in assay [10] was 1% (inactive).
Regarding `O=C(O)C1CCCN(CCC=C(c2ccccc2)c2ccccc2)C1` (stereo not given), the Potency entry in assay [1], in assay [2], in [3], in assay [4], in [19] and in assay [11] was “inactive” throughout. The Potency entry in assay [16] was “inactive”. The outcome in [5], in assay [6], in assay [7], in [8], in assay [9] and in assay [18] was inactive. Further, the compound was classed as inactive in [12], in assay [13], in assay [14] and in assay [15]. The activation in assay [10] was 0.875% (inactive). In addition, the viability change in assay [11] is -7.12%.
In the case of `OCc1ccc(-c2nn(Cc3ccccc3)c3ccccc23)o1`, the Potency entry in assay [2], in assay [19], in [11] and in assay [16] was “inactive” each time. In addition, the Potency in [3] was 25.1 µM (active); in [4] it was 39.8 µM (active). Besides, the call in assay [5], in assay [6], in assay [7], in [8], in [9] and in [18] was inactive. Besides, the outcome in assay [12], in [13], in assay [14] and in [15] was inactive. Further, in assay [10], the activation was 0.188% (inactive). The viability change in [11] was found to be 4.14%.
